Measured values published in PubChem BioAssay (NCI).
Compounds without any hit were thinned out: in the full panel of roughly 83,000, 20% have a hit.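 Activity criterion: percent growth below 10, measured after cells in 96-well plates were exposed to a single compound concentration for 48 hours.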 A number with no mark means an inactive call. Activity calls are given as the source filed them.

Legend:
Experiment in all cases: NCI-60 one-dose screen, 48 h (100 = growth as untreated, 0 = no growth, -100 = all killed)
Conditions in all cases: 10 µM
HCT-15 colon = test system: HCT-15 colon
HT29 colon = test system: HT29 colon
SNB-75 CNS = test system: SNB-75 CNS
SNB-19 CNS = test system: SNB-19 CNS
U251 CNS = test system: U251 CNS
PC-3 prostate = test system: PC-3 prostate
SK-MEL-5 melanoma = test system: SK-MEL-5 melanoma
UACC-62 melanoma = test system: UACC-62 melanoma
LOX IMVI melanoma = test system: LOX IMVI melanoma
SK-MEL-28 melanoma = test system: SK-MEL-28 melanoma

SMILES	growth (HCT-15 colon)	growth (HT29 colon)	growth (SNB-75 CNS)	growth (SNB-19 CNS)	growth (U251 CNS)	growth (PC-3 prostate)	growth (SK-MEL-5 melanoma)	growth (UACC-62 melanoma)	growth (LOX IMVI melanoma)	growth (SK-MEL-28 melanoma)
CCN1CCOC1C(C)C (stereo not given)	105%	99.3%	99.8%	113%	102%	93.4%	106%	105%	102%	108%
O=[N+]([O-])c1cc2ncccc2c2ncccc12	71.9%	102%	88.2%	96%	102%	77.8%	72.1%	76.4%	45.5%	92%
CCOC(=O)c1cc2c(n1Cc1cc(OC)cc(OC)c1)-c1oncc1CC2	21.9%	5.66% (active)	-0.349% (active)	38.7%	23.5%	27.4%	24.6%	40.3%	49.5%	33.8%
CCOC(=O)C(=O)Cc1cccnn1	102%	101%	78%	102%	96.8%	91.7%	108%	99.7%	99.5%	108%
Cc1cc(C)c(C(=O)OC(C)CNC2CCCCC2)c(C)c1 (stereo not given)	97.5%	90.5%	92.1%	97.5%	97.8%	93.9%	101%	103%	88.3%	105%
CCCCCN(CCCCC)C(C)C(O)c1ccc2cc(Cl)c3ccccc3c2c1 (stereo not given)	93.1%	55.5%	93.8%	104%	90%	80.6%	89.9%	88.2%	94.3%	108%
O=S(=O)(O)C1(O)CCCCC1	87.3%	59%	82.3%	87.8%	99.3%	77.6%	92.9%	96.8%	97.7%	102%
CCOC(=O)c1ccc(NC(=O)Nc2nncs2)cc1	17.5%	1.75% (active)	19.6%	58.3%	17.3%	20.7%	-21.2% (active)	31.2%	13%	42.2%
COc1ccc(-c2cc(/C=C/C(=O)c3ccc(N)cc3)[nH]n2)cc1OC	26%	22.6%	36.8%	51.6%	28.5%	41.8%	63.4%	71.2%	-45.5% (active)	41.9%
Cc1ccc2nc3[nH]c(=O)[nH]c(=O)c3c(N)c2c1	84%	83.3%	90%	86.2%	89.1%	85.6%	84%	47.3%	75.2%	98.3%
CCN(CC)CCOC(=O)c1ccc(N=Nc2ccc(O)c(OC)c2)cc1	103%	90.7%	89.3%	104%	87.1%	95.4%	92%	99.8%	92.2%	107%
Cc1ccc(/C(CS(=O)(=O)c2ccc(C)cc2)=N\O)cc1	95.2%	99.7%	87.8%	88%	90.4%	94.3%	98.9%	87.3%	102%	103%
CCCCCCOc1ccc(/C=C/C(=O)c2ccc(B(O)O)cc2)cc1	75.1%	74.5%	58.5%	104%	77.5%	72.6%	81.4%	79%	83.7%	106%
Cn1c([N+](=O)[O-])cnc1/C=C1\Oc2ccc(Br)cc2C1=O	-40.8% (active)	-31.4% (active)	8.51% (active)	1.52% (active)	-29.6% (active)	-24.7% (active)	-89.2% (active)	-73.7% (active)	-52.3% (active)	-13.7% (active)
O=[N+]([O-])c1ccc(-c2nc(-c3ccccc3)c(-c3ccccc3)n2-c2ccccc2)cc1	12%	16.1%	80.4%	65.9%	32.5%	-6.15% (active)	61.9%	30.9%	18.8%	67.6%
COc1ccc(C(=O)/C=C/c2cc(-c3ccc4c(c3)OCO4)n[nH]2)cc1OC	52.1%	36.4%	60.3%	47.1%	31.8%	48.4%	81.7%	88.9%	47.5%	103%
COc1cc(CSc2nc3ccc(Cl)cc3c(=O)n2-c2ccccc2)cc(OC)c1OC	52.5%	67%	75.8%	80.6%	88.6%	73.2%	81.3%	64.1%	79.3%	103%
NS(=O)(=O)c1ccc(N2N=C(c3ccc(-c4ccccc4)cc3)CC2c2ccc(Cl)cc2)cc1 (stereo not given)	60.9%	64.4%	99.8%	86.5%	75.7%	43.2%	86.8%	51.1%	87.2%	96.8%
CC(=O)O[C@H]1CC[C@@]2(C)[C@@H](CC[C@@H]3[C@@H]2CC[C@]2(C)C=C(C=O)C[C@@H]32)C1	27.5%	31.4%	69.5%	82.5%	22.9%	62.5%	75.7%	78.8%	-71% (active)	70%
C#C[C@]1(O)CC[C@H]2[C@@H]3CC[C@H]4CC(F)(F)CC[C@]4(C)[C@H]3CC[C@@]21C	94.6%	64.1%	70.5%	80.3%	73.3%	70.7%	94.3%	78.8%	89.1%	74.4%
C=CCn1ccc(=O)nc1SC	110%	97.6%	91.2%	106%	102%	95.7%	112%	105%	99.7%	112%
CCn1nc(-c2ccccn2)c2cccnc2c1=S	67.2%	51.9%	95.4%	93.9%	74.5%	38.4%	59.3%	81.2%	87.5%	89.4%
COc1cc(C(=O)n2nc(N)c3c(C)cc(C)nc32)cc(OC)c1OC	33.2%	24%	57.9%	98.4%	72.1%	81.2%	73.8%	80.5%	54%	97.6%
Cc1ccc2oc(=O)cc(/C(=C3/C=CC=N3)c3ccc[nH]3)c2c1	5.43% (active)	-36.6% (active)	8.89% (active)	16.2%	-17.2% (active)	8.12% (active)	-59.2% (active)	11.8%	0.877% (active)	27.7%
C#Cc1ccc(-n2c(/C=C/c3cc(OC)c(OC)c(OC)c3)nc3ncccc3c2=O)cc1	48.6%	16%	34%	88.9%	79.3%	43.8%	9.66% (active)	52.7%	56.9%	77.6%
COc1cc(C(c2c[nH]c3ccccc23)N2CCCC2)ccc1OCc1ccccc1 (stereo not given)	77.1%	78.5%	41.3%	87.5%	86%	55.1%	75.6%	60.9%	68.9%	98%
COCc1cc2c(cc1Br)OCO2	100%	106%	87.1%	105%	99.1%	86.8%	107%	100%	95.6%	99.1%
O=C1/C(=C/c2ccc(O)cc2)Oc2ccc(Cl)cc21	89.1%	155%	82.8%	85.1%	89.9%	95.1%	74.8%	82.5%	82.3%	142%
